Legend:
Test in all cases: DAPPL (digital affinity profiling via proximity ligation, sequencing); 10 mM Tris-HCl pH 7.5, 50 mM NaCl, 1 mM DTT, 4% glycerol, room temperature, 30 min; GST-TFs on glutathione beads, 16-mer random dsDNA library, 0.1% formaldehyde crosslink after washing; high values mean tight binding
FEV = molecular target: T1, FEV (Homo sapiens, UniProt Q99581 1-238); conditions: protein: recombinant; tags: N-terminal GST; dsDNA, one strand shown
T1 sequence: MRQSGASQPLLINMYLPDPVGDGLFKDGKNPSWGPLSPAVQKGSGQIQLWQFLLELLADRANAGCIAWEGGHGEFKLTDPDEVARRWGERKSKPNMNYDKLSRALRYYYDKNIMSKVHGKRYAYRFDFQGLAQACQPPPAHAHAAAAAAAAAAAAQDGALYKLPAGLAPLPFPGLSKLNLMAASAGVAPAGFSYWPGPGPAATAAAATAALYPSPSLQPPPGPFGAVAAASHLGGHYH
Method in brief: (§1)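 In yeast, human transcription factors were expressed with a GST fusion, then pulled down on glutathione beads and given DNA barcodes. Pooled with a tag-only sample, they were exposed to 200 nmole of a 16-mer random double-stranded DNA library (Tris/NaCl/DTT/glycerol buffer, room temperature, 30 min), washed, crosslinked with 0.1% formaldehyde, proximity-ligated using BsaI/T4 ligase for 1 h at 37 °C, PCR-amplified and read on an Illumina NextSeq500. Each hexamer's frequency of reads for a factor, divided by the matching frequency for the tag-only sample, gives the binding signal.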

ETV5 = ETV5 (Homo sapiens, UniProt P41161 1-510); conditions: protein: recombinant; tags: N-terminal GST; dsDNA, one strand shown
Method in brief: as §1

HSF1 = HSF1 (Homo sapiens, UniProt Q00613 1-529); conditions: protein: recombinant; tags: N-terminal GST; chain copies: 3; dsDNA, one strand shown
Method in brief: as §1

SPIC = molecular target: T2, SPIC (Homo sapiens, UniProt Q8N5J4 1-248); conditions: protein: recombinant; tags: N-terminal GST; dsDNA, one strand shown
T2 sequence: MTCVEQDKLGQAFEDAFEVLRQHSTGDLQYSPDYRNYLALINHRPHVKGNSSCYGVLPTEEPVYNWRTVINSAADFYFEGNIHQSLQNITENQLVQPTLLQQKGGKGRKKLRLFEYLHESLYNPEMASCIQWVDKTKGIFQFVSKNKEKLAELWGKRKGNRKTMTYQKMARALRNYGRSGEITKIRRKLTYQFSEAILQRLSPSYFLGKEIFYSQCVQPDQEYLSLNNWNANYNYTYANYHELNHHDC
Method in brief: as §1

ELF4 = ELF4 (Homo sapiens, UniProt Q99607 1-663); conditions: protein: recombinant; tags: N-terminal GST; dsDNA, one strand shown
Method in brief: as §1

ELK4 = molecular target: T3, ELK4 (Homo sapiens, UniProt P28324-2 1-405); conditions: protein: recombinant; tags: N-terminal GST; dsDNA, one strand shown
T3 sequence: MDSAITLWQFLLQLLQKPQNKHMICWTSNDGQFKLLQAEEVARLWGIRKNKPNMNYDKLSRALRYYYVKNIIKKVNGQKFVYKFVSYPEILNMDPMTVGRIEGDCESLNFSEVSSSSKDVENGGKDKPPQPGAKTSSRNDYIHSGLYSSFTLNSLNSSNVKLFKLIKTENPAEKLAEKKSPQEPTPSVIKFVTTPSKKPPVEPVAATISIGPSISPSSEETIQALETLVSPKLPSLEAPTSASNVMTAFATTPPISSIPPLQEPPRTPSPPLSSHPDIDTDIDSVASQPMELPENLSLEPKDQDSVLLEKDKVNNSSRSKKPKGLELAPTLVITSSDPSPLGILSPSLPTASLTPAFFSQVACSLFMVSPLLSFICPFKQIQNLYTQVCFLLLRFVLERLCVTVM
Method in brief: as §1

ETV2 = molecular target: T4, ETV2 (Homo sapiens, UniProt O00321 1-342); conditions: protein: recombinant; tags: N-terminal GST; dsDNA, one strand shown
T4 sequence: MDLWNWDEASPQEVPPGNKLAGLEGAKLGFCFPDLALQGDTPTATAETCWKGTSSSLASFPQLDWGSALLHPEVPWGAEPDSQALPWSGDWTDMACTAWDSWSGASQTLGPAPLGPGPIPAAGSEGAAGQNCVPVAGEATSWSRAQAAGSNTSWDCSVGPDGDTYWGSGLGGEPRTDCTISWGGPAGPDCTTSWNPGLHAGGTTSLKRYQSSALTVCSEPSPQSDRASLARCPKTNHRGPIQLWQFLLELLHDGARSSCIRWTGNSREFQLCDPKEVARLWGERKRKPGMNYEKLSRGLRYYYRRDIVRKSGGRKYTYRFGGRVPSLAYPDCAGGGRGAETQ
Method in brief: as §1

ELF3 = molecular target: T5, ELF3 (Homo sapiens, UniProt P78545 1-371); conditions: protein: recombinant; tags: N-terminal GST; dsDNA, one strand shown
T5 sequence: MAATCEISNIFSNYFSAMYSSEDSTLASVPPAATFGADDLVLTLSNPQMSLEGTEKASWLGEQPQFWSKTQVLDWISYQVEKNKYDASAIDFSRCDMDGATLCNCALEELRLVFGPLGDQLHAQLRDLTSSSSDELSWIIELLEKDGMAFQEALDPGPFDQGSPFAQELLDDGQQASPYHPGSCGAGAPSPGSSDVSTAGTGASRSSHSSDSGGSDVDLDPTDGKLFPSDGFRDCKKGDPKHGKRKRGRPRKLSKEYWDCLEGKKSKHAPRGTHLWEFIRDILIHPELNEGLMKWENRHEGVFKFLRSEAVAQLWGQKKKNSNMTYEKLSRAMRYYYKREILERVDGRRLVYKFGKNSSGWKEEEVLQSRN
Method in brief: as §1

CRX = CRX (Homo sapiens, UniProt O43186 1-299); conditions: protein: recombinant; tags: N-terminal GST; dsDNA, one strand shown
Method in brief: as §1

ETV1 = ETV1 (Homo sapiens, UniProt P50549 1-477); conditions: protein: recombinant; tags: N-terminal GST; dsDNA, one strand shown
Method in brief: as §1

ERF = molecular target: T6, ERF (Homo sapiens, UniProt P50548 1-548); conditions: protein: recombinant; tags: N-terminal GST; dsDNA, one strand shown
T6 sequence: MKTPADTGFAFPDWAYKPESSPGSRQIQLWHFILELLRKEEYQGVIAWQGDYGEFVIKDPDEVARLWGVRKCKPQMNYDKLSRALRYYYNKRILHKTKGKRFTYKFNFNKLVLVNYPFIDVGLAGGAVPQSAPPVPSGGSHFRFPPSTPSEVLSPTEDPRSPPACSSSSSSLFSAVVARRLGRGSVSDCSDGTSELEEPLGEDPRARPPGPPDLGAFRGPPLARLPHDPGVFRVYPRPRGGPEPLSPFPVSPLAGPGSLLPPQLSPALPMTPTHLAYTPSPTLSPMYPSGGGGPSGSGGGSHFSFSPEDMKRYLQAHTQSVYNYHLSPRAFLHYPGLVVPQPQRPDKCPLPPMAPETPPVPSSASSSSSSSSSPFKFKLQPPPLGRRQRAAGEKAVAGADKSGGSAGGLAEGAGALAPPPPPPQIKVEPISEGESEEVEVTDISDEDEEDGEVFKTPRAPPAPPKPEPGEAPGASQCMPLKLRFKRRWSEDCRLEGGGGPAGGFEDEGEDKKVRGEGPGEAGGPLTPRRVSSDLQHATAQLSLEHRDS
Method in brief: as §1

ETV3L = molecular target: T7, ETV3L (Homo sapiens, UniProt Q6ZN32 1-361); conditions: protein: recombinant; tags: N-terminal GST; dsDNA, one strand shown
T7 sequence: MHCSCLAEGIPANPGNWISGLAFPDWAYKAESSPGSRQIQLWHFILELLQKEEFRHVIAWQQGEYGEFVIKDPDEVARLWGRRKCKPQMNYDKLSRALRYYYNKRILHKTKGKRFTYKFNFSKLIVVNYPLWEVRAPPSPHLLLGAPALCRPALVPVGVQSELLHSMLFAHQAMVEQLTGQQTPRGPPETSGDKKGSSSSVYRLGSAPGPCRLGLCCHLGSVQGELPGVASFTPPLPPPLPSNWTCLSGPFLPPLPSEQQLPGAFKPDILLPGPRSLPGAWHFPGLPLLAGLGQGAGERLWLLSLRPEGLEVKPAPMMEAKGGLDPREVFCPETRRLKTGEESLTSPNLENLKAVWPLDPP
Method in brief: as §1

ETS2 = molecular target: T8, ETS2 (Homo sapiens, UniProt P15036 1-469); conditions: protein: recombinant; tags: N-terminal GST; dsDNA, one strand shown
T8 sequence: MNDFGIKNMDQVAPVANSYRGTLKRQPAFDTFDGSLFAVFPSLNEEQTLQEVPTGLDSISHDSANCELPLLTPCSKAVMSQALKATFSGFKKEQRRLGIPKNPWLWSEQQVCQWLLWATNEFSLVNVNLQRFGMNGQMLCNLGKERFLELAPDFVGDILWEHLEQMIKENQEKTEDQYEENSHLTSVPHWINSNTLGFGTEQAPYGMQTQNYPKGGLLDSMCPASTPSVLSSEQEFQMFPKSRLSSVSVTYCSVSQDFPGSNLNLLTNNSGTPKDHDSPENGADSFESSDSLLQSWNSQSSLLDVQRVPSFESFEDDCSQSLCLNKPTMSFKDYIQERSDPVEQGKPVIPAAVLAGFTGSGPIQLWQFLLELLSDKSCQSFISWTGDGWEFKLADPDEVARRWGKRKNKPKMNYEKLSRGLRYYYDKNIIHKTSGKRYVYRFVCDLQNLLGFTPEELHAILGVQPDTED
Method in brief: as §1

SPDEF = molecular target: T9, SPDEF (Homo sapiens, UniProt O95238 1-335); conditions: protein: recombinant; tags: N-terminal GST; dsDNA, one strand shown
T9 sequence: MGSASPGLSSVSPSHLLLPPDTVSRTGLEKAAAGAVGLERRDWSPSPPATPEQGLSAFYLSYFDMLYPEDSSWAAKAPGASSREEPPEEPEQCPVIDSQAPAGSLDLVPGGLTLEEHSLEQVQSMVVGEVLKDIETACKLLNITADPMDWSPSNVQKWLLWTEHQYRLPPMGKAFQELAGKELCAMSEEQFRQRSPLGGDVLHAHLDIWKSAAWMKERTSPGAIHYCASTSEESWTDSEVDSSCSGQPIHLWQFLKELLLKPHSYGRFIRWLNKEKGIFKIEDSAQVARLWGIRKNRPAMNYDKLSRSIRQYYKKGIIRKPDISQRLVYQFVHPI
Method in brief: as §1

ETV7 = molecular target: T10, ETV7 (Homo sapiens, UniProt Q9Y603 1-341); conditions: protein: recombinant; tags: N-terminal GST; dsDNA, one strand shown
T10 sequence: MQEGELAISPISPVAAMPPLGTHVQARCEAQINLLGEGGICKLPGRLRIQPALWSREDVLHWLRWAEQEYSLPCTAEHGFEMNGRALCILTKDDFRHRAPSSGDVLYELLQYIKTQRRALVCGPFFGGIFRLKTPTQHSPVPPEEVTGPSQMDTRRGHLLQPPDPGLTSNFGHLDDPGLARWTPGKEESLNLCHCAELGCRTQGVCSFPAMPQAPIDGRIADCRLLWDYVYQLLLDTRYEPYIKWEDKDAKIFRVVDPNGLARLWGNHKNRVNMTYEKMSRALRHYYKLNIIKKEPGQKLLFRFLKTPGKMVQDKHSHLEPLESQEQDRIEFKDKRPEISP
Method in brief: as §1

ELF5 = molecular target: T11, ELF5 (Homo sapiens, UniProt Q9UKW6-2 1-255); conditions: protein: recombinant; tags: N-terminal GST; dsDNA, one strand shown
T11 sequence: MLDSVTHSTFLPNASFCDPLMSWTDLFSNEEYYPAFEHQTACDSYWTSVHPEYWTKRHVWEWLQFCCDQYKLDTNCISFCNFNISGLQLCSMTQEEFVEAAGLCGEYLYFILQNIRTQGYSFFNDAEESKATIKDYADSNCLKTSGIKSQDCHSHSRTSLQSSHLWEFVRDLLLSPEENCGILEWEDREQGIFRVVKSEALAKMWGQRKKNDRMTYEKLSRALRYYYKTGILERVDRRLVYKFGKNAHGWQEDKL
Method in brief: as §1

ETV3 = molecular target: T12, ETV3 (Homo sapiens, UniProt P41162-2 1-143); conditions: protein: recombinant; tags: N-terminal GST; dsDNA, one strand shown
T12 sequence: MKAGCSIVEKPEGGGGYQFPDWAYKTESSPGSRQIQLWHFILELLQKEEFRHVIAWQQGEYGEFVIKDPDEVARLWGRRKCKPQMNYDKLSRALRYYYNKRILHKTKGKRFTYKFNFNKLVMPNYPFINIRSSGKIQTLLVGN
Method in brief: as §1

ETV6 = ETV6 (Homo sapiens, UniProt P41212 1-452); conditions: protein: recombinant; tags: N-terminal GST; dsDNA, one strand shown
Method in brief: as §1

Chain of ETV6 (P41212 whole entry): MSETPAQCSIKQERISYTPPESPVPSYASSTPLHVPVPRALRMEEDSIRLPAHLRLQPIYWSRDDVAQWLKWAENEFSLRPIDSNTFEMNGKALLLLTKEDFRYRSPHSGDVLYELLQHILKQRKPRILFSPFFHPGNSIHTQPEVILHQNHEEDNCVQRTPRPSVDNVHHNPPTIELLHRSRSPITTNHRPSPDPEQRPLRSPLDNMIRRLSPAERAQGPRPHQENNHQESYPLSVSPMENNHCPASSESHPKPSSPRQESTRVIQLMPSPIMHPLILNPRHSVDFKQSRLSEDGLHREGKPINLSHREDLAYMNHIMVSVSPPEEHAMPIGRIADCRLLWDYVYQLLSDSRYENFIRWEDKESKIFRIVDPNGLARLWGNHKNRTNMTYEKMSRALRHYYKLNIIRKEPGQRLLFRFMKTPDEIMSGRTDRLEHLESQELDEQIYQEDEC
Chain of HSF1 (Q00613 whole entry): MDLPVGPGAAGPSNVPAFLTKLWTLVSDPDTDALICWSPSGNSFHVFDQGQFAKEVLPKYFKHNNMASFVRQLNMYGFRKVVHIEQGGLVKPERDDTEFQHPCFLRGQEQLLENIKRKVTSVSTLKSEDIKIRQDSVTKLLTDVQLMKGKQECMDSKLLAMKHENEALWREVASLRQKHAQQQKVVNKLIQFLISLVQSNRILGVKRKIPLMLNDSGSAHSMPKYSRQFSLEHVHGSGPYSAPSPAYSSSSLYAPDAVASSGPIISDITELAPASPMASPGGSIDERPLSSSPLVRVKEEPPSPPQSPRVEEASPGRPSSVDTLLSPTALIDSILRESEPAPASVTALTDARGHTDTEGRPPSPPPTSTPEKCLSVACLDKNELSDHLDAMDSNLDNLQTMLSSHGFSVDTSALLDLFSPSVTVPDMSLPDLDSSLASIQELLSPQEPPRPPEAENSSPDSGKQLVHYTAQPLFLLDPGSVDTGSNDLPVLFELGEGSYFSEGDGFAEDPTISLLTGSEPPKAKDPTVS
Chain of CRX (O43186 whole entry): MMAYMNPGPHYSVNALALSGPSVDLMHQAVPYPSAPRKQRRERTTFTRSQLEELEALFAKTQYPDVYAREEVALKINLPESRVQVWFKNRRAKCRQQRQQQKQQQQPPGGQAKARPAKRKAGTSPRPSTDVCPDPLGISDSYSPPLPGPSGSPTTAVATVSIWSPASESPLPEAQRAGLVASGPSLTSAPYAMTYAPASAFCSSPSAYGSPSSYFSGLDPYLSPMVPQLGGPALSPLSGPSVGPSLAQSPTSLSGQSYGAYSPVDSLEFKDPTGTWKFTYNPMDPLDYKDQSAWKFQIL
Chain of ELF4 (Q99607 whole entry): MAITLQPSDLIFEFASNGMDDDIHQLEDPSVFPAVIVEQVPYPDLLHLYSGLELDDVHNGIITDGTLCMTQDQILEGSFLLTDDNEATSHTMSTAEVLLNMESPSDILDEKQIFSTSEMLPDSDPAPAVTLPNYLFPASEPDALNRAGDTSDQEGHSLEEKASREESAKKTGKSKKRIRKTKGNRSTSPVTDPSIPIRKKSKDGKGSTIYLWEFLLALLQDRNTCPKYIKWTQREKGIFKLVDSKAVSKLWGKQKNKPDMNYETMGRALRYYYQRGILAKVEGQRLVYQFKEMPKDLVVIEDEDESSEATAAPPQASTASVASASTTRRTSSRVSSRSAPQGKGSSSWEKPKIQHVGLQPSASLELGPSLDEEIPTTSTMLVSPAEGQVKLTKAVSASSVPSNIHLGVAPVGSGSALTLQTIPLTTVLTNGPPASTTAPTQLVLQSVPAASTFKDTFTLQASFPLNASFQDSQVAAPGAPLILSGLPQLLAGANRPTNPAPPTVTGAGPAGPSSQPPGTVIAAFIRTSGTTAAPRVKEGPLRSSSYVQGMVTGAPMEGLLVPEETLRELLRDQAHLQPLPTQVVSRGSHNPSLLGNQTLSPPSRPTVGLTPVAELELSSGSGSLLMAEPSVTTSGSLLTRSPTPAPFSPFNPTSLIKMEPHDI
Chain of ETV1 (P50549 whole entry): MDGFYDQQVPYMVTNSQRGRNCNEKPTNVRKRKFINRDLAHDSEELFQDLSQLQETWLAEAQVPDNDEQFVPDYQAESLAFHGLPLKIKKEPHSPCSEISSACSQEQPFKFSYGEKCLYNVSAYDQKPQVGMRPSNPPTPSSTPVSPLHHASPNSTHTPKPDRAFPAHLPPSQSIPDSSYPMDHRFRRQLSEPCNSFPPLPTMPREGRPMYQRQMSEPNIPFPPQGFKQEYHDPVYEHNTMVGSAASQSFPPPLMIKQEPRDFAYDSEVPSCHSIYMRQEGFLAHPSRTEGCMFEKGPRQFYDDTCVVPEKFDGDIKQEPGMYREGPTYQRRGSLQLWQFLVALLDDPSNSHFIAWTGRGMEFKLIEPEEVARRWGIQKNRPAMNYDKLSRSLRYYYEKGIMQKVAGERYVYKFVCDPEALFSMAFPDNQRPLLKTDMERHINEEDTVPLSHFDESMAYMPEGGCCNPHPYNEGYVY
Chain of ETV5 (P41161 whole entry): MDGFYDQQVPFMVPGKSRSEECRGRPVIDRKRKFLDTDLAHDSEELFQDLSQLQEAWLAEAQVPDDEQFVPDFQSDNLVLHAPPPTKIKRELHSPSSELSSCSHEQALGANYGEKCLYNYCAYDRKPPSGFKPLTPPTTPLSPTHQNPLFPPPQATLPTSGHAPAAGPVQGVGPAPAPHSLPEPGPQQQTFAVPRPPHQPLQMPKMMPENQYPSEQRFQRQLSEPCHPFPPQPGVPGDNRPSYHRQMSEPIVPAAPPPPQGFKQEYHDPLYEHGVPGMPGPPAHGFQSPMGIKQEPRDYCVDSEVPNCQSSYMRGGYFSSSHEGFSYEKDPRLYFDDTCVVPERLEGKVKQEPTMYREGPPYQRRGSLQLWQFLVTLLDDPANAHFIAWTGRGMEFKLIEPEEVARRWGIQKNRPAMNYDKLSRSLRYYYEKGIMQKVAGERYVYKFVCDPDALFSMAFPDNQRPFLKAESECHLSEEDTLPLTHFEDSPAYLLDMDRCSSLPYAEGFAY

## CCGACT
FEV
  binding signal: 1.52 fold enrichment (6-mer frequency, TF over GST control)
ETV5
  binding signal: 1.44 fold enrichment (6-mer frequency, TF over GST control)
HSF1
  binding signal: 1.29 fold enrichment (6-mer frequency, TF over GST control)
SPIC
  binding signal: 1.53 fold enrichment (6-mer frequency, TF over GST control)
ELF4
  binding signal: 1.52 fold enrichment (6-mer frequency, TF over GST control)
ELK4
  binding signal: 1.56 fold enrichment (6-mer frequency, TF over GST control)
ETV2
  binding signal: 1.46 fold enrichment (6-mer frequency, TF over GST control)
ELF3
  binding signal: 1.55 fold enrichment (6-mer frequency, TF over GST control)
CRX
  binding signal: 1.45 fold enrichment (6-mer frequency, TF over GST control)
ETV1
  binding signal: 1.6 fold enrichment (6-mer frequency, TF over GST control)
ERF
  binding signal: 1.5 fold enrichment (6-mer frequency, TF over GST control)
ETV3L
  binding signal: 1.6 fold enrichment (6-mer frequency, TF over GST control)
ETS2
  binding signal: 1.54 fold enrichment (6-mer frequency, TF over GST control)
SPDEF
  binding signal: 1.45 fold enrichment (6-mer frequency, TF over GST control)
ETV7
  binding signal: 1.32 fold enrichment (6-mer frequency, TF over GST control)
ELF5
  binding signal: 1.41 fold enrichment (6-mer frequency, TF over GST control)
ETV3
  binding signal: 1.34 fold enrichment (6-mer frequency, TF over GST control)
ETV6
  binding signal: 1.51 fold enrichment (6-mer frequency, TF over GST control)
